Source: PubChem BioAssay AID1159580 (chemical genetic matrix, 2015)
Several values for one entry are separate records, joined by “and”; a condition that tells them apart may be missing. Equal entries are not always repeated. Out of some 5,500 compounds screened, about 2,000 (36%) were called active. Another 18% or so got no clear call; they are omitted. Cut-off read from the data, not from the text of the source: active = normalized growth mostly below about 0.91 (no sharp cut-off); inconclusive = no clear call, values can overlap the other calls; inactive = mostly above about 0.92. This is one part of the list.

Assay: chemical genetic growth profiling, strain panel (AID 1159580);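 note: tested at 20 µM; growth read once vehicle control cultures reached saturation at 30 °C; 1 = growth at the plate median or of vehicle wells; lower values mean less growth of the strain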
Details: S. cerevisiae deletion strains, growth OD

For `COc1c2ccccc2nc2occc12`, the normalized growth (locus YAL013W, strain DEP1, stronger effect = lower value) was 0.918 (inactive), the normalized growth (locus YAL021C, strain ccr4, stronger effect = lower value) was 0.943 (inactive) and the normalized growth (locus YAL026C, strain drs2, stronger effect = lower value) was 0.914 (inactive). The normalized growth (locus YAL030W, strain snc1, stronger effect = lower value) was 0.971 (inactive), the normalized growth (locus YBL061C, strain skt5, stronger effect = lower value) was 0.956 (inactive) and the normalized growth (locus YBR009C, strain hhf1, stronger effect = lower value) was 0.867 (active). For the same molecule, the normalized growth (locus YBR021W, strain FUR4, stronger effect = lower value) was 0.993 (inactive), the normalized growth (locus YBR023C, strain chs3, stronger effect = lower value) was 0.926 (inactive) and the normalized growth (locus YBR171W, strain sec66, stronger effect = lower value) was 0.942 (inactive). For the same molecule, the normalized growth (locus YBR229C, strain ROT2, stronger effect = lower value) was 1 (inactive), the normalized growth (locus YBR231C, strain swc5, stronger effect = lower value) was 0.969 (inactive) and the normalized growth (locus YBR279W, strain paf1, stronger effect = lower value) was 0.949 (inactive). The normalized growth (locus YCL011C, strain gbp2, stronger effect = lower value) was 0.913 (inactive), the normalized growth (locus YCL016C, strain dcc1, stronger effect = lower value) was 0.9 (active) and the normalized growth (locus YCL029C, strain bik1, stronger effect = lower value) was 0.953 (inactive). The normalized growth (locus YCL069W, strain vba3, stronger effect = lower value) was 0.882 (active), the normalized growth (locus YCR088W, strain abp1, stronger effect = lower value) was 0.991 (inactive) and the normalized growth (locus YDL005C, strain med2, stronger effect = lower value) was 0.972 (inactive). The normalized growth (locus YDL035C, strain GPR1, stronger effect = lower value) was 0.929 (inactive), the normalized growth (locus YDL040C, strain nat1, stronger effect = lower value) was 0.982 (inactive) and the normalized growth (locus YDL074C, strain BRE1, stronger effect = lower value) was 0.867 (inactive). For the same molecule, the normalized growth (locus YDL101C, strain DUN1, stronger effect = lower value) was 0.934 (inactive), the normalized growth (locus YDL185W, strain tfp1, stronger effect = lower value) was 0.99 (inactive) and the normalized growth (locus YDL192W, strain arf1, stronger effect = lower value) was 0.89 (active). For the same molecule, the normalized growth (locus YDR001C, strain nth1, stronger effect = lower value) was 0.966 (inactive), the normalized growth (locus YDR069C, strain doa4, stronger effect = lower value) was 0.942 (inactive) and the normalized growth (locus YDR101C, strain arx1, stronger effect = lower value) was 0.876 (active). The normalized growth (locus YDR137W, strain rgp1, stronger effect = lower value) was 0.93 (inactive), the normalized growth (locus YDR159W, strain sac3, stronger effect = lower value) was 0.931 (inactive) and the normalized growth (locus YDR162C, strain NBP2, stronger effect = lower value) was 0.926 (inactive). For the same molecule, the normalized growth (locus YDR195W, strain ref2) was 1.32 [resistant] (active), the normalized growth (locus YDR297W, strain sur2, stronger effect = lower value) was 0.97 (inactive) and the normalized growth (locus YDR318W, strain mcm21, stronger effect = lower value) was 0.928 (inactive). The normalized growth (locus YDR334W, strain swr1, stronger effect = lower value) was 0.945 (inactive), the normalized growth (locus YDR335W, strain msn5, stronger effect = lower value) was 0.938 (inactive) and the normalized growth (locus YDR388W, stronger effect = lower value) was 0.993 (inactive). For the same molecule, the normalized growth (locus YDR392W, strain spt3, stronger effect = lower value) was 0.767 (inactive), the normalized growth (locus YDR502C, strain sam2, stronger effect = lower value) was 0.918 (active) and the normalized growth (locus YEL003W, strain gim4, stronger effect = lower value) was 0.941 (inactive). The normalized growth (locus YEL037C, strain rad23, stronger effect = lower value) was 0.954 (inactive), the normalized growth (locus YEL061C, strain CIN8 (second series), stronger effect = lower value) was 0.976 (inactive) and the normalized growth (locus YEL061C, strain CIN8, stronger effect = lower value) was 0.993 (inactive). The normalized growth (locus YER015W, strain faa2, stronger effect = lower value) was 0.923 (active), the normalized growth (locus YER016W, strain bim1, stronger effect = lower value) was 0.981 (inactive) and the normalized growth (locus YER110C, stronger effect = lower value) was 0.937 (inactive). The normalized growth (locus YER111C, strain swi4, stronger effect = lower value) was 0.981 (inactive), the normalized growth (locus YER155C, strain BEM2 (second series), stronger effect = lower value) was 0.648 (active) and the normalized growth (locus YER155C, strain BEM2, stronger effect = lower value) was 1.02 (inactive). For the same molecule, the normalized growth (locus YER167W, strain BCK2, stronger effect = lower value) was 0.941 (inactive), the normalized growth (locus YFR010W, strain ubp6, stronger effect = lower value) was 0.919 (inactive) and the normalized growth (locus YGL078C, strain dbp3, stronger effect = lower value) was 0.944 (inactive). For the same molecule, the normalized growth (locus YGL086W, strain mad1, stronger effect = lower value) was 0.907 (active), the normalized growth (locus YGL167C, strain pmr1, stronger effect = lower value) was 0.949 (inactive) and the normalized growth (locus YGL173C, strain kem1, stronger effect = lower value) was 0.941 (inactive). The normalized growth (locus YGL227W, strain vid30, stronger effect = lower value) was 0.989 (inactive), the normalized growth (locus YGL240W, strain doc1, stronger effect = lower value) was 0.791 (active) and the normalized growth (locus YGL248W, strain PDE1, stronger effect = lower value) was 0.929 (inactive). The normalized growth (locus YGL253W, strain hxk2, stronger effect = lower value) was 0.946 (inactive), the normalized growth (locus YGR135W, strain pre9, stronger effect = lower value) was 0.888 (active) and the normalized growth (locus YGR252W, strain gcn5, stronger effect = lower value) was 0.728 (active). For the same molecule, the normalized growth (locus YHR013C, strain ard1, stronger effect = lower value) was 0.967 (inactive), the normalized growth (locus YHR027C, strain rpn1, stronger effect = lower value) was 0.932 (inactive) and the normalized growth (locus YHR030C, strain SLT2, stronger effect = lower value) was 1 (inactive) and 0.88 (inactive). For the same molecule, the normalized growth (locus YHR079C, strain IRE1 (second series), stronger effect = lower value) was 0.994 (inactive), the normalized growth (locus YHR079C, strain IRE1, stronger effect = lower value) was 0.868 (inactive) and the normalized growth (locus YHR094C, strain hxt1, stronger effect = lower value) was 1.01 (inactive). The normalized growth (locus YHR129C, strain ARP1, stronger effect = lower value) was 0.967 (inactive), the normalized growth (locus YHR142W, strain chs7, stronger effect = lower value) was 0.842 (active) and the normalized growth (locus YHR200W, strain rpn10, stronger effect = lower value) was 0.882 (active). For the same molecule, the normalized growth (locus YIL066C, strain RNR3, stronger effect = lower value) was 0.91 (inactive), the normalized growth (locus YIL073C, strain SPO22, stronger effect = lower value) was 0.939 (inactive) and the normalized growth (locus YIL125W, strain kgd1, stronger effect = lower value) was 0.981 (inactive). The normalized growth (locus YIR030C, strain dcg1, stronger effect = lower value) was 0.992 (inactive), the normalized growth (locus YJL092W, strain hpr5, stronger effect = lower value) was 0.954 (inactive) and the normalized growth (locus YJL095W, strain BCK1 (second series), stronger effect = lower value) was 0.968 (inactive). For the same molecule, the normalized growth (locus YJL095W, strain BCK1, stronger effect = lower value) was 0.873 (inactive) and 0.874 (active), the normalized growth (locus YJL115W, strain asf1, stronger effect = lower value) was 0.947 (inactive) and the normalized growth (locus YJL129C, strain trk1, stronger effect = lower value) was 1.02 (inactive). For the same molecule, the normalized growth (locus YJL134W, strain LCB3, stronger effect = lower value) was 1.01 (inactive), the normalized growth (locus YJL154C, strain vps35, stronger effect = lower value) was 0.979 (inactive) and the normalized growth (locus YJL164C, strain tpk1, stronger effect = lower value) was 0.907 (active). The normalized growth (locus YJL166W, strain qcr8, stronger effect = lower value) was 0.901 (active), the normalized growth (locus YJL168C, strain set2, stronger effect = lower value) was 0.991 (inactive) and the normalized growth (locus YJL187C, strain SWE1 (second series), stronger effect = lower value) was 0.927 (inactive). The normalized growth (locus YJL187C, strain SWE1, stronger effect = lower value) was 0.968 (inactive).
